Data on 19 compounds can be found in the supplement of paper PMC9492666.
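Also: breast cancer cell viability read out with the CCK-8 kit after co-treatment of each compound with the ferroptosis inducer RSL3.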

This experiment relates to MDA-MB-231. Briefly: relative cell viability, compound + RSL3, vs DMSO (fraction of DMSO control); higher = less growth inhibition. The note with it: 72 h.
On to `COc1ccc(-c2coc3cc(O)cc(O)c3c2=O)cc1` [Biochanin A] + COC(=O)c1ccc([C@H]2c3[nH]c4ccccc4c3C[C@H](C(=O)OC)N2C(=O)CCl)cc1 [RSL3], for which the relative cell viability came out at 0.438.

Regarding `O=C(NN1CCCCC1)c1nn(-c2ccc(Cl)cc2Cl)c(-c2ccc(C#Cc3ccc(C(F)(F)F)cc3)s2)c1CNS(=O)(=O)N1CCCC1` + COC(=O)c1ccc([C@H]2c3[nH]c4ccccc4c3C[C@H](C(=O)OC)N2C(=O)CCl)cc1 [RSL3], the relative cell viability came out at 0.345.

Consider `CN1CCN(C(=O)C2C(C(=O)O)[C@H]3CC[C@@H]2O3)CC1` (some centres undefined) + COC(=O)c1ccc([C@H]2c3[nH]c4ccccc4c3C[C@H](C(=O)OC)N2C(=O)CCl)cc1 [RSL3], for which the relative cell viability stood at 0.367.

As to `O=C(O)c1cccc(N=Nc2c(O)[nH]c3ccc(S(=O)(=O)NCc4ccc(F)cc4)cc23)c1` + COC(=O)c1ccc([C@H]2c3[nH]c4ccccc4c3C[C@H](C(=O)OC)N2C(=O)CCl)cc1 [RSL3], the relative cell viability was determined as 0.611.

Take `Cc1nc2ccc(C(=O)N3CCC4(CC3)CC(=O)c3c(cnn3C(C)C)C4)cc2[nH]1` + COC(=O)c1ccc([C@H]2c3[nH]c4ccccc4c3C[C@H](C(=O)OC)N2C(=O)CCl)cc1 [RSL3]: the relative cell viability came to 0.591.

Turning to `Oc1ccc2c(c1)OCO2` [Sesamol] + COC(=O)c1ccc([C@H]2c3[nH]c4ccccc4c3C[C@H](C(=O)OC)N2C(=O)CCl)cc1 [RSL3], the relative cell viability was 0.548.

On to `COc1cc(N2CCN(C)CC2)ccc1Nc1ncc2c(n1)N(C1CCC1)C(=O)N(c1c(C)cccc1C)C2` + COC(=O)c1ccc([C@H]2c3[nH]c4ccccc4c3C[C@H](C(=O)OC)N2C(=O)CCl)cc1 [RSL3], for which the relative cell viability amounted to 0.747.

With `O=C(Nc1cccnn1)N1CCC(=Cc2cccc(Oc3ccc(C(F)(F)F)cn3)c2)CC1` + COC(=O)c1ccc([C@H]2c3[nH]c4ccccc4c3C[C@H](C(=O)OC)N2C(=O)CCl)cc1 [RSL3], the relative cell viability is 0.601.

With `Cc1cnc(C(=O)NCCc2ccc(S(=O)(=O)NC(=O)NC3CCCCC3)cc2)cn1` [Glipizide] + COC(=O)c1ccc([C@H]2c3[nH]c4ccccc4c3C[C@H](C(=O)OC)N2C(=O)CCl)cc1 [RSL3], the relative cell viability was 0.484.

Turning to `O=c1cc(-c2ccc(O)c(-c3c(O)cc(O)c4c(=O)cc(-c5ccc(O)cc5)oc34)c2)oc2cc(O)cc(O)c12` [Amentoflavone] + COC(=O)c1ccc([C@H]2c3[nH]c4ccccc4c3C[C@H](C(=O)OC)N2C(=O)CCl)cc1 [RSL3], the relative cell viability came out at 0.496.

As to `CC(=O)Nc1nc(C)c(S(=O)(=O)Nc2ccc(C(O)(C(F)(F)F)C(F)(F)F)cc2)s1` + COC(=O)c1ccc([C@H]2c3[nH]c4ccccc4c3C[C@H](C(=O)OC)N2C(=O)CCl)cc1 [RSL3], the relative cell viability worked out at 0.952.

Turning to `Cc1ccc(C)c(OCCCC(C)(C)C(=O)O)c1` [Gemfibrozil] + COC(=O)c1ccc([C@H]2c3[nH]c4ccccc4c3C[C@H](C(=O)OC)N2C(=O)CCl)cc1 [RSL3], the relative cell viability came out at 0.523.

For `CC(C)(C)N1C(=O)C(Nc2ccc(N3CCCCC3)cc2)=C(c2ccccc2)S1(=O)=O` + COC(=O)c1ccc([C@H]2c3[nH]c4ccccc4c3C[C@H](C(=O)OC)N2C(=O)CCl)cc1 [RSL3], the relative cell viability was 0.69.

Take `O=C1C(SCCO)=C(SCCO)C(=O)c2ccccc21` + COC(=O)c1ccc([C@H]2c3[nH]c4ccccc4c3C[C@H](C(=O)OC)N2C(=O)CCl)cc1 [RSL3]: the relative cell viability came to 0.925.

`Nc1ccc(C(=O)O)c(O)c1` [Aminopar] + COC(=O)c1ccc([C@H]2c3[nH]c4ccccc4c3C[C@H](C(=O)OC)N2C(=O)CCl)cc1 [RSL3]: the relative cell viability was 0.662.

As for `COc1ccc(-c2cc(=O)c3c(O)c(OC)c(OC)c(OC)c3o2)cc1OC` + COC(=O)c1ccc([C@H]2c3[nH]c4ccccc4c3C[C@H](C(=O)OC)N2C(=O)CCl)cc1 [RSL3], the relative cell viability came out at 0.501.

Consider `CCCCCC=CC(=O)CCc1ccc(O)c(OC)c1` [6-Shogaol] + COC(=O)c1ccc([C@H]2c3[nH]c4ccccc4c3C[C@H](C(=O)OC)N2C(=O)CCl)cc1 [RSL3], for which the relative cell viability worked out at 0.64.

As for `CC(C)CCC[C@@H](C)[C@H]1CC[C@H]2[C@@H]3CCC4=CC(=NO)CC[C@]4(C)[C@H]3CC[C@]12C` [Olesoxime] + COC(=O)c1ccc([C@H]2c3[nH]c4ccccc4c3C[C@H](C(=O)OC)N2C(=O)CCl)cc1 [RSL3], the relative cell viability was found to be 0.689.

Take `O=C(CCCCCCCC(=O)NCCO)NCCO` [Adelmidrol] + COC(=O)c1ccc([C@H]2c3[nH]c4ccccc4c3C[C@H](C(=O)OC)N2C(=O)CCl)cc1 [RSL3]: the relative cell viability was 0.651.
